Assay results published in PubChem BioAssay AID1159554 (Broad Institute, 2015).
The whole screen tested about 94,000 compounds, of which about 2,100 (2.2%) were called active. The entries come from a sample that favours actives as a whole. Unmarked numbers belong to inactive results. Rule as the data show it: active = activity change below about -80%; inconclusive = no clear call, values can overlap the other calls; inactive = above that.

experiment: P. falciparum Dd2 growth inhibitors, primary screen, SYBR Green fluorescence, single dose replicates (AID 1159554); details: 72 h, at 10 µM, hits give low values

Compound	activity change
C[C@H]1CCCCO[C@@H](CN(C)C(=O)Nc2ccccc2)[C@@H](C)CN([C@@H](C)CO)C(=O)c2cc(NC(=O)Nc3ccc(F)cc3)ccc2O1	-17.9%
CN1CCN(C(=O)C[C@H]2CC[C@H]3[C@@H](COc4ccc(NC(=O)C5CCC5)cc4C(=O)N3C)O2)CC1	-19.8%
CCCN1C[C@H](C)[C@H](OC)CN(C)C(=O)c2cc(NC(=O)NC3CCCC3)ccc2OC[C@H]1C	20%
C[C@H](CO)N1C[C@H](C)[C@@H](CN(C)Cc2cccc(F)c2)Oc2cc(C#CC3CC3)ccc2S1(=O)=O	-15.8%
C[C@@H]1CCCCO[C@@H](CN(C)C(=O)Nc2ccc(F)cc2)[C@H](C)CN([C@H](C)CO)C(=O)c2cc(NC(=O)Nc3cccc4ccccc34)ccc2O1	-24.3%
O=C(N[C@H]1CC[C@@H](CCNS(=O)(=O)Cc2ccccc2)O[C@H]1CO)c1ccccc1F	-32.4%
C[C@@H]1CN([C@@H](C)CO)C(=O)c2cc(NS(=O)(=O)c3cccs3)ccc2O[C@@H](C)CCCCO[C@@H]1CN(C)C(=O)NC1CCCCC1	-14%
C[C@@H]1CCCCO[C@@H](CN(C)S(=O)(=O)c2cn(C)cn2)[C@H](C)CN([C@@H](C)CO)C(=O)c2cc(NC(=O)Nc3ccccc3)ccc2O1	-13.9%
C[C@@H]1CN([C@H](C)CO)C(=O)Cc2cc(NC(=O)Nc3ccc4c(c3)OCO4)ccc2O[C@@H]1CN(C)Cc1ccc(C(=O)Nc2ccccc2N)cc1	-76.5%
Cc1nc(N2[C@H](CO)[C@H](c3ccccc3)[C@H]2CNCC2CCCCC2)sc1C	-96.4% (active)
CCCNC(=O)N1CC2(CN(C(=O)C3CCCCC3)C2)c2c([nH]c3cc(OC)ccc23)[C@@H]1CO	-5.82%
O=C([C@@H]1[C@@H](CO)[C@@H]2Cn3c(ccc(-c4cncnc4)c3=O)[C@@H]2N1C(=O)C1CCC1)N1CCCCC1	34%
COc1ccc2c3c(n(C)c2c1)[C@H](CO)N(C(=O)CC1CC1)CC31CCN(Cc2nccs2)CC1	-91.8% (active)
C[C@@H]1CN([C@@H](C)CO)S(=O)(=O)c2ccc(C#CC(C)(C)O)cc2O[C@H]1CN(C)C(=O)CN(C)C	31.6%
Cc1ccc(S(=O)(=O)N(C)C[C@H]2OCc3ccccc3-c3ccccc3C(=O)N([C@@H](C)CO)C[C@@H]2C)cc1	-59.6%
CC(=O)N(C)C[C@@H]1Oc2cc(-c3cncnc3)ccc2S(=O)(=O)N([C@@H](C)CO)C[C@H]1C	21.6%
CO[C@H]1CN(C)C(=O)c2cc(NS(C)(=O)=O)ccc2OC[C@@H](C)N(Cc2ccccc2)C[C@@H]1C	-41.2%
CN1C(=O)c2cc(NC(=O)c3cccc(F)c3)ccc2OC[C@H]2O[C@@H](CC(=O)NCc3ccccc3Cl)CC[C@@H]21	-47.4%
O=C1CN(Cc2ccccc2)C[C@H]2[C@H](c3ccc(-c4ccccc4)cc3)[C@@H](CO)N12	-11%
CC(C)NC(=O)N(C)C[C@H]1Oc2cc(-c3cncnc3)ccc2S(=O)(=O)N([C@@H](C)CO)C[C@H]1C	-83.1% (active)
COc1ccc2c3c([nH]c2c1)[C@H](CO)N(Cc1ccccc1OC)CC31CCN(S(=O)(=O)c2ccccc2)CC1	-79.1%

Compound	activity change
O=C(NCCN1CCCCC1)[C@@H]1N[C@@H]2c3ccc(-c4ccccc4)c(=O)n3C[C@@H]2[C@H]1CO	50.6%
COc1ccc2c3c([nH]c2c1)[C@@H](CO)N(C(=O)CN1CCOCC1)CC31CCN(C)CC1	27%
C[C@@H]1CN([C@H](C)CO)C(=O)c2cccc(NC(=O)CCCCCC(=O)Nc3ccccc3N)c2O[C@H]1CN(C)Cc1ccc(Oc2ccccc2)cc1	-91.8% (active)
COc1ccc(-c2ccc([C@@H]3[C@H](CN(C)S(C)(=O)=O)N[C@@H]3CO)cc2)cc1	-61.4%
Cc1ccc(S(=O)(=O)Nc2ccc3c(c2)C(=O)N([C@H](C)CO)C[C@@H](C)[C@@H](CN(C)C)OCCCC[C@@H](C)O3)cc1	-28.5%
C/C=C/c1ccc([C@@H]2[C@H](CO)N(CC3CCCC3)C23CN(C(=O)CC)C3)cc1	-53.8%
C/C=C/c1ccccc1[C@@H]1[C@@H](CO)N(S(=O)(=O)c2cccc(F)c2)[C@H]1C#N	-88% (active)
C[C@H](CO)N1C[C@H](C)[C@@H](CN(C)Cc2ccc(C(F)(F)F)cc2)OCc2ccccc2-c2c(n(C)c3ccccc23)C1=O	-13.7%
COc1ccc(NC(=O)Nc2ccc3c(c2)C(=O)N([C@@H](C)CO)C[C@H](C)[C@H](CN(C)S(=O)(=O)c2ccccc2)OCCCC[C@@H](C)O3)cc1	-87.4% (active)
COc1ccc(NC(=O)Nc2ccc3c(c2)C(=O)N([C@@H](C)CO)C[C@H](C)[C@@H](CN(C)C(=O)Nc2cccc4ccccc24)OCCCC[C@@H](C)O3)cc1	-66%
Cc1ccc(S(=O)(=O)N[C@@H]2CC[C@@H](CC(=O)O)O[C@@H]2CO)cc1	10.2%
O=C1CN(S(=O)(=O)Cc2ccccc2)C[C@@H]2[C@@H](c3ccc(C#Cc4ccccc4)cc3)[C@@H](CO)N12	-68.4%
CCNC(=O)[C@H]1[C@H](CO)[C@H]2Cn3c(ccc(C4=CCCC4)c3=O)[C@@H]1N2S(=O)(=O)c1cn(C)cn1	21.7%
C[C@H]1CCCCO[C@@H](CN(C)C(=O)Nc2cccc3ccccc23)[C@@H](C)CN([C@@H](C)CO)C(=O)c2cc(NS(=O)(=O)c3ccc(Cl)cc3)ccc2O1	-44.1%
COc1ccccc1NC(=O)N[C@H]1CC[C@H](CCNC(=O)Cc2ccccn2)O[C@@H]1CO	-4.42%
Cc1noc(C)c1S(=O)(=O)N(C)C[C@@H]1OCCCC[C@@H](C)Oc2ccc(NS(=O)(=O)c3ccccc3)cc2C(=O)N([C@H](C)CO)C[C@@H]1C	-10.1%
CCCNC(=O)C[C@@H]1CC[C@H]2[C@@H](COC[C@@H](O)CN2Cc2ccccc2F)O1	7.46%
Cc1noc(C)c1S(=O)(=O)Nc1ccc2c(c1)C(=O)N([C@@H](C)CO)C[C@@H](C)[C@H](CN(C)S(=O)(=O)c1ccc(Cl)cc1)OCCCC[C@H](C)O2	-80.6% (active)
COc1cccc(NC(=O)C[C@H]2CC[C@@H]3[C@@H](COc4ccc(NC(=O)C5CCOCC5)cc4C(=O)N3C)O2)c1	15.2%
Cc1noc(C)c1S(=O)(=O)Nc1ccc2c(c1)C(=O)N([C@@H](C)CO)C[C@@H](C)[C@H](CN(C)C(=O)Nc1cccc3ccccc13)OCCCC[C@H](C)O2	-39%
CC(=O)N1[C@H](CO)[C@H](c2ccccc2)C12CN(C(=O)c1ccccn1)C2	-28.2%

Compound	activity change
C[C@@H]1CCCCO[C@H](CN(C)C(=O)Nc2ccccc2)[C@H](C)CN([C@H](C)CO)C(=O)c2cc(NC(=O)Nc3ccccc3)ccc2O1	-88.7% (active)
C[C@@H]1CN([C@@H](C)CO)C(=O)c2cccc(NC(=O)c3ccc(-c4nccs4)cc3)c2O[C@H]1CN(C)Cc1ccc(Cl)c(Cl)c1	-90.3% (active)
C[C@@H]1CN([C@@H](C)CO)S(=O)(=O)c2ccc(C#Cc3ccccc3)cc2O[C@@H]1CN(C)C(=O)Nc1ccccc1	-58.2%
CCNC(=O)C[C@@H]1C=C[C@@H](NC(=O)C2CCOCC2)[C@@H](CO)O1	2.77%
C[C@@H]1CN([C@H](C)CO)S(=O)(=O)c2ccc(C#CC3CC3)cc2O[C@H]1CN(C)Cc1ccccc1F	-16.8%
Cc1ccc(S(=O)(=O)N(C)C[C@@H]2OCc3ccccc3-c3c(n(C)c4ccccc34)C(=O)N([C@@H](C)CO)C[C@@H]2C)cc1	-89.8% (active)
C[C@@H]1CCCCO[C@H](CN(C)C(=O)Nc2cccc3ccccc23)[C@@H](C)CN([C@H](C)CO)C(=O)c2cc(NC(=O)Nc3ccc4c(c3)OCO4)ccc2O1	-49.2%
O=C(N[C@@H]1C=C[C@H](CC(=O)N2CCOCC2)O[C@H]1CO)c1ccccn1	34%
O=C(c1ccccn1)N1CC(=O)N2[C@H](CO)[C@H](c3ccc(C#CCc4ccccc4)cc3)[C@H]2C1	-46.8%
CO[C@H](CN(C)C(=O)c1ccc2c(c1)OCO2)[C@H](C)CN([C@@H](C)CO)S(=O)(=O)c1ccc(Cl)cc1	10.7%
CO[C@H]1CN(C)C(=O)c2ccc(NC(=O)C3CC3)cc2OC[C@H](C)N(Cc2ccncc2)C[C@@H]1C	-31.5%
COc1ccccc1NC(=O)N1CC(=O)N2[C@@H](CO)[C@H](c3ccc(C#CC4CC4)cc3)[C@@H]2C1	-3.54%
C/C=C/c1ccc([C@H]2[C@@H](CO)N(C(=O)NCCC)[C@H]2CN(C)C(C)=O)cc1	0.514%
C[C@@H]1CN([C@H](C)CO)S(=O)(=O)c2ccc(-c3ccccc3)cc2O[C@@H]1CN(C)CC1CC1	-40.4%
Cc1cc(C(=O)Nc2cccc3c2O[C@@H](CN(C)Cc2ccc(C(=O)Nc4ccccc4N)cc2)[C@H](C)CN([C@@H](C)CO)C3=O)n(C)n1	-84.4% (active)
COc1ccc(S(=O)(=O)Nc2ccc3c(c2)CC(=O)N([C@@H](C)CO)C[C@H](C)[C@@H](CN(C)Cc2ccc(C(=O)O)cc2)O3)cc1	22.3%
COc1ccc2c3c(n(C)c2c1)[C@H](CO)N(Cc1cccnc1)CC31CCN(Cc2cccnc2)CC1	-77.6%
N#C[C@@H]1[C@H](c2ccccc2-c2ccccc2)[C@H](CO)N1c1ncc(-c2ccccc2)s1	-4.56%
CCCNC(=O)N[C@@H]1CC[C@@H](CCn2cc(C3CC3)nn2)O[C@@H]1CO	12.3%
C[C@H]1CN([C@@H](C)CO)C(=O)Cc2cc(NC(=O)Nc3ccc4c(c3)OCO4)ccc2O[C@H]1CN(C)Cc1ccc(C(=O)Nc2ccccc2N)cc1	-81.3% (active)
C[C@H](CO)N1C[C@H](C)[C@H](CN(C)Cc2ccccc2)Oc2ccc(NC(=O)CCCCCC(=O)Nc3ccccc3N)cc2C1=O	-61%
